Among all 5,500 compounds or so, about 2,000 (36%) were called active. Inconclusive results (about 18%) are left out. Cut-off read from the data, not from the text of the source: active = normalized growth mostly below about 0.91 (no sharp cut-off); inconclusive = no clear call, values can overlap the other calls; inactive = mostly above about 0.92. The list shows a part of the results.
Assay: chemical genetic growth profiling, strain panel (AID 1159580);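 note: tested at 20 µM; growth read once vehicle control cultures reached saturation at 30 °C; 1 = growth at the plate median or of vehicle wells; lower values mean less growth of the strain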
Settings: S. cerevisiae deletion strains, growth OD

Measured: normalized growth

NC(COCc1ccccc1)C(=O)O (stereo not drawn)
inactive: locus YHR030C, strain SLT2, hits give low values 1.01 | locus YHR079C, strain IRE1, hits give low values 1 | locus YJL095W, strain BCK1, hits give low values 0.995 | locus YJR066W, strain TOR1, hits give low values 0.891 | locus YLR113W, strain HOG1, hits give low values 1.01 | locus YNL183C, strain NPR1, hits give low values 0.904 | locus YOR231W, strain MKK1, hits give low values 1.01 | locus YPL256C, strain CLN2, hits give low values 0.999
